# The panel holds about 83,000 compounds, 20% with a hit somewhere; the sample as a whole holds those more often.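 A percent growth of 40 corresponds to 60% growth inhibition; 0 means no net growth; -100 means all cells died. Active threshold: below 10.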 A number with no mark means an inactive call. Active and inactive are the calls of the source.
# Key:
# Test in all cases: NCI-60 one-dose screen, 48 h (100 = growth as untreated, 0 = no growth, -100 = all killed)
# Settings in all cases: 10 µM unless noted
# T-47D breast = system: T-47D breast
# BT-549 breast = system: BT-549 breast
# MDA-MB-435 melanoma = system: MDA-MB-435 melanoma
# SW-620 colon = system: SW-620 colon
# MCF7 breast = system: MCF7 breast
# HCT-116 colon = system: HCT-116 colon
# HCC-2998 colon = system: HCC-2998 colon
# KM12 colon = system: KM12 colon
SMILES,growth (T-47D breast),growth (BT-549 breast),growth (MDA-MB-435 melanoma),growth (SW-620 colon),growth (MCF7 breast),growth (HCT-116 colon),growth (HCC-2998 colon),growth (KM12 colon)
CCn1c(SCC(=O)Nc2cccc(C(=O)/C=C/c3ccc(C)cc3)c2)nc2ccccc2c1=O,70.7%,93.3%,75.4%,51.4%,19.7%,10.8%,78.7%,77.4%
CCCn1cnc2c(c1=N)C(c1ccc(Cl)cc1)c1sc3c(C)cccc3c1O2 (centres undefined),45.9%,18%,-40% (active),25.8%,17.4%,9.34% (active),15.3%,10.9%
CCNC(=O)N1CCc2cc(OC)c(OCCc3ccc(OC)c(N)c3)cc2C1c1ccc(C)cc1C (centres undefined),65.8%,-10.9% (active),13.4%,23.2%,17.2%,9.82% (active),20.6%,12.5%
COC(=O)c1[nH]nc2c1C1(C(=O)N(C)c3ccccc31)C(C#N)=C(N)O2 (centres undefined),108%,133%,99.9%,93%,89.6%,101%,104%,103%
O=C(CSc1nnc(-c2ccc(Cl)cc2)n1-c1ccccc1)Nc1cccc(Cl)c1,48.2%,61.6%,72.9%,49.8%,65.1%,12.8%,83.8%,71.9%
CC1(C)CC[C@]2(CN)CC[C@]3(C)C(=CC[C@@H]4[C@@]5(C)CCCNC(C)(C)[C@@H]5CC[C@]43C)[C@H]2C1,78.3%,101%,97.3%,102%,85.7%,90.6%,45.9%,101%
C#Cc1ccc(C(=O)NCc2ccc(/C=C/C(=O)c3nccn3C)cc2)cc1,34%,51%,26.2%,10.5%,12.2%,14%,9.76% (active),15.5%
CC(=O)c1ccc(Nc2nc(SCC(C)C)nc(-c3ccc(F)cc3)c2C#N)cc1,106%,110%,111%,110%,114%,108%,119%,104%
CCN(CC)c1ccc2c(c1)Oc1nc(N)c(C#N)c(N)c1C2Sc1ccc(F)cc1 (centres undefined),-35% (active),56.1%,-17.5% (active),-80.2% (active),-85.5% (active),-81.4% (active),-90.9% (active),-74.1% (active)
O=C(O)c1ccc(-n2cc(CNc3cccc(Cl)c3)c(-c3ccc(F)cc3)n2)cc1,92.1%,108%,102%,110%,70%,89.2%,105%,94.2%
NC(N)=Nc1ccc(Oc2cccc(NC(N)=Nc3ccc(Cl)c(C(F)(F)F)c3)c2)cn1,32.9%,60.4%,46.4%,38.5%,20.2%,15.8%,62.6%,24.7%
COc1cc(/C=C2\C(=O)Nc3ccccc32)ccc1OCc1ccc(Cl)cc1,107%,109%,106%,96.6%,69.5%,86.9%,123%,99.6%
O=C(CCn1c[n+](CC(=O)c2ccc(-c3ccccc3)cc2)c2ccccc21)Nc1cccc2cccnc12,21.6%,53.7%,32.2%,65.2%,19.8%,56%,38.9%,14.5%
CCCCCc1ccc(S(=O)(=O)Nc2cc(-c3csc(NC(=O)CN4CCN(C)CC4)n3)ccc2OC)cc1,-24.3% (active),87.7%,-84.1% (active),-26.9% (active),-63.8% (active),-70.8% (active),-50.2% (active),25.8%
CC1(COc2ccc3ncc(C#Cc4cncc(C(=O)Nc5cccc(C(F)(F)F)c5)c4)n3n2)COC1,78.9%,128%,89.2%,69%,62.8%,56.4%,86.9%,21.1%
N#Cc1cccc(NC(=O)c2cc(-c3ccc(F)cc3F)ccc2O)c1,7.54% (active),-0.215% (active),2.73% (active),13.4%,2.47% (active),5.45% (active),22.7%,2.94% (active)
COc1cc(-c2nc3sccn3c2-c2ccnc(S(C)(=O)=O)n2)ccc1F,97.9%,92.2%,91.5%,99%,84.1%,103%,100%,102%
COC(=O)C(Cc1ccccc1)Nc1nc(NC(Cc2ccccc2)C(=O)OC)nc(N2CCOCC2)n1 (centres undefined),101%,112%,105%,112%,97.8%,99.2%,110%,99.7%
NC(N)=Nc1ccc(Oc2cccc(NC(N)=Nc3ccc(Br)cc3)c2)cn1,37.8%,99.2%,72.7%,76%,10.8%,69.2%,79.3%,66.5%
CNC(=O)c1cc(Oc2ccc3nc(NC(=O)c4cccc(OC(F)(F)F)c4)sc3c2)ccn1,63.1%,137%,79%,103%,77.6%,75.5%,108%,85.6%
COc1ccc(C2CC(c3ccc(Nc4nc(NCCO)nc(N5CCOCC5)n4)cc3)=Nc3c(N)nc(N)nc3N2)cc1 (centres undefined),90.5%,99.2%,108%,101%,86.2%,100%,105%,89%
O=C1[C@H]2Cc3c([nH]c4ccccc34)[C@@H](c3c(Cl)cccc3Cl)N2C(=O)CN1C1CCN(CC2CCCCC2)CC1,94%,96.5%,101%,65.8%,51.9%,35.5%,85.3%,92%
O=C(CN1CCN(c2cc(=O)n(-c3ccccc3)c3ccccc23)CC1)Nc1nc(-c2ccc(Cl)cc2)cs1,24.3%,46.5%,49.8%,74.3%,20.1%,35.8%,92.4%,64.7%
C#CCn1cccc1CNc1ccc(OC)cc1,-55.7% (active),-83.7% (active),-54.5% (active),-36.2% (active),-53.8% (active),-68.7% (active),-89% (active),-72.6% (active)
CCOC(=O)C1=NNC(c2ccc(Cl)cc2)C1C(=O)N1C(=S)NC(=O)C1CC(C)C (centres undefined),89.1%,106%,104%,95.3%,91.5%,97.8%,121%,101%
CCCCCc1ccc(S(=O)(=O)Nc2cc(-c3csc(NC(=O)CN4CCN(CCO)CC4)n3)ccc2OC)cc1,26.8%,88.7%,-48.6% (active),1.64% (active),6.28% (active),-13.2% (active),-23.4% (active),61.2%
CNC(=O)c1c(NC(=O)c2cccc(C(F)(F)F)c2F)sc2c1CCC(=O)C2,13.8%,21.3%,11.9%,14.2%,6.33% (active),5.58% (active),25.2%,3% (active)
COc1cc(-c2nc(-c3ccccc3)[nH]c2-c2ccnc(NCCCNS(=O)(=O)c3cccc(F)c3)n2)ccc1Cl,24.1%,71%,22.5%,71.3%,35.3%,18.8%,55.5%,39.8%

# Source: PubChem BioAssay (NCI)
